Experimental findings from PubChem BioAssay AID2561 (National Center for Advancing Translational Sciences (NCATS), 2010) are described below.

Several values for one entry are separate records, joined by “and”; a condition that tells them apart may be missing. Equal entries are not always repeated. Inconclusive results are not listed. Unmarked numbers belong to inactive results. Activity calls are given as the source filed them. Calls follow the shape of the dose curve; as a rule, active = well fitted inhibition curve with a large enough effect; inconclusive = small, poorly fitted or top-dose-only effect, or effect the other way; inactive = flat fitted curve, though single readings scatter.
Potency is read from the fitted curve at half-maximal effect.

In this test the target is Pyruvate kinase (Leishmania mexicana) (UniProt Q27686). Kind of test: Confirmation Assay for Inhibitors of Leishmania Mexicana Pyruvate Kinase (LmPK): for Probe SAR.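 As to activity change, negative = inhibition: plate controls were uninhibited enzyme for no effect and no enzyme wells for full effect.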 As to conditions: purified LmPK, ATP generation, Kinase-Glo luminescence; series mostly up to 57.5 µM; activity change, negative = inhibition: at the top concentration. The text has this: NIH Chemical Genomics Center [NCGC] Malcolm Walkinshaw, Hugh Morgan, Linda Gilmore University of Edinburgh, UK MLPCN Grant: 1 R03 MH085697-01 NCGC Assay Overview: Pyruvate kinase (L. Mexicana) (LmPK) enzyme was supplied as a highly purified (>95% pure) sulphate-free preparation from University of Edinburgh, UK and assayed for its ability to generate ATP from ADP using phosphoenolpyruvate (PEP) as a substrate. ATP generation was detected in a coupled reaction by luciferase-mediated luminescence, an ATP-dependent process. Pyruvate kinase substrates, PEP and ADP, were present in the assay at Km and approximately 10-fold below Km respectively. The enzyme was assayed at an intermediate level of activity to screen for both inhibitors and activators.
Sequence of Pyruvate kinase (Leishmania mexicana) (Q27686 whole entry, looked up): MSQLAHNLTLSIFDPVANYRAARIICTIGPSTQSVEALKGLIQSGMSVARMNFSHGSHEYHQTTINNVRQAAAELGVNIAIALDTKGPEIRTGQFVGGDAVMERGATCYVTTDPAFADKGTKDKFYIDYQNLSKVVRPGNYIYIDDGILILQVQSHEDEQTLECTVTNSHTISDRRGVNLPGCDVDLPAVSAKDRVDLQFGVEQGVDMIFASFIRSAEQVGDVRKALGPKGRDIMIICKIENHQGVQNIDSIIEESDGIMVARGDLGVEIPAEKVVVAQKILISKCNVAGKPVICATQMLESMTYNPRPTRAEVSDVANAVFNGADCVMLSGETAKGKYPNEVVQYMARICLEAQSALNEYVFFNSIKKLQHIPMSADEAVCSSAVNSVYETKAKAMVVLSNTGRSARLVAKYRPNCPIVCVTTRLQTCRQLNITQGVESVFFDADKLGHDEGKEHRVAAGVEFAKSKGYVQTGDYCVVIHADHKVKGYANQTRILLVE
NCGC Assay Protocol Summary: Three uL of enzyme mix (kept on ice) in assay buffer (50 mM Imidazole pH7.2, 50 mM KCl, 7 mM MgCl2, 0.01% Tween 20, 0.05% BSA) containing PEP (0.5 mM final concentration) and LmPK (0.1 nM final concentration) was dispensed into white solid bottom 1,536 well microtiter plates. 23 nL of compound were delivered by a pin tool and 1 uL of ADP mix in assay buffer (r.t; 0.1 mM final ADP concentration) was added. Plates were incubated at room temperature for 1 hour. Two uL of detection mix (Kinase-Glo, Promega; at 4 degree Celsius protected from light) was added and luminescence read by a ViewLux (Perkin Elmer) at 1 second exposure/plate. Data were normalized to the uninhibited and AC100 inhibition (no enzyme). To monitor activation, the first column contained a five-fold concentration of LmPK (0.5 nM).
(In general: Kinase-Glo measures the ATP left after a reaction by luminescence.)
As for `O=C(O)c1ccccc1SC1=NS(=O)(=O)c2ccccc21`, the Potency was 4.61 µM (active) and 8.91 µM (active).
Same read-out and setting: under `Cc1cc2c(s1)c1cnn(Cc3ccccc3F)c(=O)c1n2C` stands “inactive”.
For the compound `O=C1NS(=O)(=O)c2cscc21`, the “activity change, negative = inhibition” value is 2.97%.
Still for that read-out and setting: next, `O=C1CCc2cc(S(=O)(=O)Nc3cccc(-c4ccccc4)c3)ccc2N1`: 15%; `Cc1ccccc1NS(=O)(=O)c1ccc2c(c1)CCC(=O)N2`: 10.1%.
Take `O=C1c2ccccc2C(=O)N1C1CCCCC1`: the “activity change, negative = inhibition” value was 5.07%.
On the same count and under the same terms, under `Cn1c2cc(S(C)=O)sc2c2cnn(Cc3cccc(N)c3)c(=O)c21` (stereo not given) stands 4.83%; under `Cc1ccccc1Nc1c(-c2ccccc2)nc2cccc(C)n12`, 8.08%; under `Cc1ccc(Nc2c(-c3ccsc3)nc3c(C)cccn23)cc1`, -12%.
Same read-out and setting: under `O=C1c2ccccc2C(=O)N1Cc1cccnc1` stands -2.71%.
Same read-out and setting: under `O=C1c2ccccc2C(=O)N1Cc1ccccn1` stands -7.55%.
For the compound `Cc1ccc(C)c(SC2=N[S+](=O)([O-])c3cc(C(=O)Nc4ccc5ncccc5c4)ccc32)c1`, the “activity change, negative = inhibition” value is -10.8%.
Take `O=C1c2ccccc2C(=O)N1c1ncccc1O`: the “activity change, negative = inhibition” value was 5.08%.
As to `Cc1sc(C)c2c1C(=O)NS2(=O)=O`, the “activity change, negative = inhibition” value is 2.41%.
Still for that read-out and setting: under `CC(=O)Nc1ccc(S(=O)(=O)Nc2ccc(C)c(C)c2)cc1` stands -4.95%.
As to `Cc1cc(C)c2ccc(C3C(=O)c4ccc(O)cc4C3=O)nc2c1` (stereo not given), the “activity change, negative = inhibition” value was -13.6%.
Same read-out and setting: next, `Cc1ccc(NS(=O)(=O)c2ccc3c(c2)N(C)CCO3)cc1C`: 20.5%; `O=C1c2ccccc2C(=O)N1c1cccnc1`: 15.6%; `COC(=O)c1ccc2c(c1)S(=O)(=O)NC2=O`: -0.49%.
On the same count and under the same terms, next, `O=C1CCc2cc(S(=O)(=O)Nc3ccc(F)cc3)ccc2N1`: 5.68%; `O=C1NS(=O)(=O)c2cc(Br)ccc21`: 1.61%.
Take `Cc1cc(C)c2nc(C3C(=O)c4ccccc4C3=O)ccc2c1`: the “activity change, negative = inhibition” value was -5.25%.
Still for that read-out and setting: under `Cc1ccc(NS(=O)(=O)c2ccc3c(c2)NC(=O)CO3)cc1C` stands 18.8%.
On the same count and under the same terms, next, `COc1cccc(OC2=NS(=O)(=O)c3ccccc32)c1`: 7.22%; `COc1ccc(O)cc1`: 10.5%; `COc1cccc2ccc(C3C(=O)c4ccccc4C3=O)nc12`: -3.4%.
`O=C1c2ccccc2C(=O)N1c1cc(=O)c2ccccc2[nH]1`: the Potency was 3.26 µM (active).
As to `O=C1c2ccccc2C(=O)N1c1ccc(O)cc1`, the “activity change, negative = inhibition” value is 10.1%.
Still for that read-out and setting: under `Cc1ccc(NS(=O)(=O)c2ccc3c(c2)oc(=O)n3C)cc1C` stands 8.92%; under `Cc1ccc(NS(=O)(=O)c2ccc3c(c2)CCCC(=O)N3)cc1C`, 13.9%; under `Nc1ccccc1OC1=NS(=O)(=O)c2ccccc21`, 1.06%.
The same measure, in the same setting: next, `O=C1CCc2cc(S(=O)(=O)Nc3ccc4ccccc4c3)ccc2N1`: 19.4%.
For the compound `O=S1(=O)N=C(Oc2ccc3ccccc3c2)c2ccccc21`, the Potency is 4.11 µM (active).
Regarding `COc1ccc(-c2nc3cccc(C)n3c2Nc2ccc(C)cc2)cc1`, the “activity change, negative = inhibition” value was 1.54%.
Still for that read-out and setting: under `O=C1CCc2cc(S(=O)(=O)Nc3cccc(C(F)(F)F)c3)ccc2N1` stands 0%; under `COc1ccc(NS(=O)(=O)c2ccccc2C(=O)O)cc1`, 8.54%.
With `COc1cccc(Cn2ncc3c4sc(S(C)=O)cc4n(C)c3c2=O)c1` (stereo not given), the Potency entry is “inactive”.
On to `Cc1ccc(C)c(O)c1`, for which the “activity change, negative = inhibition” value was -3.02%.
As to `Cc1scc2c1C(=O)NS2(=O)=O`, the “activity change, negative = inhibition” value was 1.67%.
For the compound `N#Cc1ccccc1OC1=NS(=O)(=O)c2ccccc21`, the Potency is 5.8 µM (active).
